# The whole screen tested about 420,000 compounds, of which about 50,000 (12%) were called active. Not shown: some 26% with an inconclusive outcome. For the sample, actives were picked, then their nearest neighbours and some compounds at random. Unmarked numbers belong to inactive results. Calls follow the shape of the dose curve; as a rule, active = well fitted inhibition curve with a large enough effect; inconclusive = small, poorly fitted or top-dose-only effect; inactive = flat fitted curve, though single readings scatter.
# Assay: qHTS for Inhibitors of human tyrosyl-DNA phosphodiesterase 1 (TDP1): qHTS in cells in presence of CPT; also: nearly all actives have a fitted effect of over 55% in size
# Details: chicken DT40 Tdp1-/-;hTDP1 cells + 20 nM CPT, ATP luminescence, 48 h; series mostly up to 46.2 µM; activity change, negative = growth inhibition: at the top concentration
# Summary of the method: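 Cell growth measured by CellTiter-Glo luminescence after a minimum 48 h, 37 C compound exposure with 20 nM CPT in Tdp1-knockout DT40 cells stably expressing hTDP1, seeded 400/well; qHTS titration format.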
# % is scaled to controls: 0 for no effect and ±100 for the full control effect; potency is read from the fitted curve at half-maximal effect.
SMILES,"activity change, negative = growth inhibition",Potency
Cc1cc(NC(=O)CC(C)C)cc(-c2nc3ncccc3o2)c1O,-22.1%,
CCCn1c(=O)c2c(C(F)(F)F)cc(-c3cccs3)nc2n(CCC)c1=O,-20.2%,
Cc1ccccc1S(=O)(=O)NC(=O)C1(C)CCN1C(=O)C1(c2ccc(Cl)cc2)CC1 (stereo not given),-23.7%,
Cc1nc2ccccc2cc1O,-22.8%,
C=CCn1c(C23CC4CC(CC(C4)C2)C3)n[nH]c1=S,-28.3%,
CCSCc1nc(N)nc(NCCc2ccccc2)n1,-6.97%,
Cc1cc(C)c(C2C3=C(Nc4c2c(C)nn4-c2ccccn2)c2ccccc2C3=O)c(C)c1 (stereo not given),,13 µM (active)
O=C(NCCc1ccccn1)c1nc(Cn2cc([N+](=O)[O-])cn2)no1,5.17%,
CCOC(=O)N1CCN(S(=O)(=O)c2ccc(C(=O)Nc3ccc(F)cc3F)cc2)CC1,,2.59 µM (active)
CCOc1cc(N2CCOCC2)c(OCC)cc1NC(=O)COc1cccc2cccnc12,,10.3 µM (active)
Cc1ccc(S(=O)(=O)NN=C2CC(C)(C)CC(=O)C2(C)C)cc1,13.2%,
Oc1ccc2ccccc2c1C=Nc1ccccc1,1.22%,
O=C(C[n+]1cc(-c2ccc(Cl)c(Cl)c2)n2c1CCC2)c1cccs1,,10.3 µM (active)
Cc1ccc(C)c(S(=O)(=O)n2cnc3ccccc32)c1,-2.59%,
Cc1ccc(-c2noc(CSc3nnc(-c4ccc(Cl)cc4)n3C)n2)cc1,,18.4 µM (active)
CC(=O)NC12CC3CC(C1)CC(C(=O)N1CCN(S(=O)(=O)c4cccs4)CC1)(C3)C2,-8%,
COc1cccc(-c2nnc(NC(=O)c3ccc(S(=O)(=O)N(CC(C)C)CC(C)C)cc3)o2)c1,,3.66 µM (active)
COc1ccc(CCNc2nc(C)cc(C)n2)cc1OC,1.65%,
O=C(CCN1Cc2ccccc2OC(c2ccccc2)C1)N[C@@H]1CS(=O)(=O)C[C@H]1O (stereo not given in full),2.04% [at 9.04 µM],
COc1cc(CN2CCC(n3nccc3NC(=O)CCCc3ccccc3)CC2)ccc1O,-29.8%,
CCC(C)(C)NC(=O)C1c2ccccc2Oc2ccccc21,1.24%,
Cc1cccc(OCC(O)CN2CCN(S(=O)(=O)c3ccc(C)cc3C)CC2)c1 (stereo not given),-21.3%,
CCOC(=O)CN1CCC(c2ccccc2)CC1,-1.52%,
Cc1ccccc1-c1nc(CS(=O)(=O)CC(=O)NC(C)c2ccccc2)c(C)o1 (stereo not given),,16.4 µM (active)
CCS(=O)(=O)c1ccc(C(=O)NC)c(Cl)c1Cl,1.89%,
Cc1ccc(NC(=O)N2CCSc3ccccc32)cc1,-18.4%,
CCOc1ccccc1NC(=O)NC1CCCCCCC1,-7.99%,

SMILES,"activity change, negative = growth inhibition",Potency
Cc1cc(Br)cn2c(Cc3ccccc3C(F)(F)F)c(-c3ccc(Cl)cc3)nc12,-17%,
COc1cc2c(cc1NC(=O)COC(=O)/C=C/c1ccccc1)oc1ccccc12,,20.6 µM (active)
CC(=O)c1ccc(OCCN2CCOCC2)cc1,-7.82%,
COc1ccc(N=C(C)c2sc3ccccc3c2O)cc1,3.55%,
Cc1ccc(N2C(=O)C3C4C=CC(CC4)C3C2=O)cc1Br (stereo not given),18.5%,
CC1CCCC(C)N1C(=O)CSc1nnnn1C1CCCC1 (stereo not given),-3.92%,
Cc1c(Cl)cccc1NC(=O)NCCCN1CCCC1=O,-4.46%,
COCCCn1cc(CN2CC(N(C)C)CS2(=O)=O)nn1 (stereo not given),-6.4%,
Cc1ccccc1NC(=O)NCC1CCN(Cc2cccc(Cl)c2)CC1,7.35%,
CC1(C(=O)NS(=O)(=O)c2ccccc2Cl)CCN1C(=O)c1cccc(F)c1 (stereo not given),-8.37%,
COc1ccc(CC(=O)Nc2ccccc2NC(=O)c2ccco2)cc1OC,-0.664%,
COc1ccc(CN2CCC3(CCC(CNC(=O)c4ccco4)O3)CC2)cc1OC (stereo not given),-1.91% [at 9.04 µM],
COc1ccc(NC(=O)CCS(=O)(=O)c2cc3c(cc2Cl)NC(=O)CO3)cc1OC,-12.9%,
O=C(CSc1nc(=O)n(Cc2cccnc2)c2c1CCC2)Nc1ccc(F)cc1F,-2.59%,
CC(=O)NC(CC(=O)Nc1nccs1)c1ccccc1 (stereo not given),-13%,
CN1OC[C@@H]2CN(S(=O)(=O)c3cccc(C(F)(F)F)c3)[C@H](c3ccc(-c4cc5ccccc5o4)cc3)C[C@@H]21,-28.6%,
CCOc1ccc(S(=O)(=O)N2CCC(c3ccccc3)CC2)cc1C(=O)O,3%,
COc1ccc(Cl)cc1NC(=O)COc1ccc2c(c1)OCO2,4.49%,
O[C@@H]1C[C@H](c2ccccc2)N(Cc2cccs2)C[C@H]1n1cc(C2CC2)nn1,-14.3%,
O=C(CCc1ccccc1Cl)Nc1ccc(S(=O)(=O)Nc2nccs2)cc1,5.1%,
O=C(NC(Cc1ccccc1)C(=O)O)/C(=C\c1ccccc1)NC(=O)c1ccco1 (stereo not given),-4.94%,
CCOC(=O)c1cc(S(=O)(=O)NCCc2ccc(OC)c(OC)c2)cn1C,0.651%,
CS(=O)(=O)N1CCC2(CC1)CN(Cc1ccccc1)C2,-3.76%,
CC(=O)c1cccc(-c2ccc(CN3C(CC(C)C)C(=O)N(Cc4cn(CC5CCCCC5)nn4)CCS3(=O)=O)cc2)c1 (stereo not given),,20.6 µM (active)
COc1ccc2c(c1)c(=Cc1ccc(N(C)C)cc1)c1cc(-c3ccccc3)[n+](C)n12,,0.92 µM (active)
COCCCC1CCN(C(=O)C2CCC(=O)N(C3CCCCCC3)C2)CC1 (stereo not given),-49.8%,
CC(C)(C)Nc1c(-c2cccs2)nc2ccccn12,0.159%,

SMILES,"activity change, negative = growth inhibition",Potency
O=C(COC(=O)c1ccc(Oc2ccccc2)cc1)Nc1nnc(-c2ccccc2)o1,-23.6%,
Cn1c(N)c(C(=O)COC(=O)COc2ccc(Cl)cc2)c(=O)n(C)c1=O,3.59%,
C[C@@H]1CC[C@]2(O[C@@H](CCO)C[C@H](O)[C@H]2O)O1,,inactive
CCOc1cc(C2C(C(=O)Nc3ccc(OC)cc3)=C(C)Nc3nc(SC)nn32)ccc1O (stereo not given),-3.13%,
Cc1ccn(CC(=O)N2N=C(C(F)F)CC2(O)C(F)F)n1 (stereo not given),-25.3%,
Cc1cc(N2CCN(c3cccc(C(F)(F)F)c3)CC2)n2nc(-c3ccccc3)nc2n1,-1.02%,
COCCNC(=O)C1CCN(S(=O)(=O)c2ccc3c(c2)OCCO3)CC1,-10.3%,
COc1cc(OC)c(C(=S)N2CCCC2)cc1OC,-22%,
Cc1onc(C(=O)NN)c1-c1csc(COc2ccccc2)n1,7.79%,
CCOC(=O)c1cnc(Nc2nc3ccccc3o2)nc1CSC(=S)N1CCCCC1,,0.146 µM (active)
O=C(NCCc1ccc(Cl)cc1)c1cccc(N2CCCC2=O)c1,-22.3%,
Cc1cc(C)cc(NC(=O)CSc2nc3nccnc3c(=O)n2CCc2c[nH]c3ccccc23)c1,,14.6 µM (active)
COc1ccc2oc(N)c(C=O)c(=O)c2c1,0.0059%,
Cc1ccc(S(=O)(=O)N[C@H](CO)C(C)C)cc1,-0.0886%,
COC(=O)c1sc(N2CCN(Cc3ccccc3)CC2)nc1N,1.92%,
CC(=O)Nc1cccc(-c2cc(NC=O)c3ncc(-c4ccc(F)c(Cl)c4)n3c2)c1,,23.1 µM (active)
COC(=O)c1ccc(CSc2ccc(S(=O)(=O)N3CCCCC3)cn2)cc1,-1.22%,
Cc1coc2c1c(C)cc1oc(=O)c(CC(=O)NCC(=O)N[C@H](C(=O)O)C(C)C)c(C)c12,-0.893%,
CCc1ccc(S(=O)(=O)NCC(O)COc2ccc(OC)cc2)cc1 (stereo not given),-10%,
CC(CC(=O)Nc1ccc(F)cc1F)S(=O)(=O)c1ccc2c(c1)NC(=O)CO2 (stereo not given),-20.8%,
CN1C(=O)/C(=C/c2ccc(C(=O)NC3CCCC3)cc2)Oc2ccccc21,,13 µM (active)
C=CCOc1c(Br)cc(/C=N\n2nnnc2N)cc1OC,-8.22%,
Cn1c(=O)c2ccccc2n(CC(=O)Nc2ccc3c(c2)OCCO3)c1=O,-23.7%,
CC(CCc1ccccc1)NC(=O)c1cnc(Cl)c(Cl)c1 (stereo not given),-28.4%,
CN1CCN(NC(=O)c2ccc(S(=O)(=O)N3CCCCCC3)cc2)CC1,5.37%,
COc1ccc(CCNS(=O)(=O)c2cccc([N+](=O)[O-])c2)cc1,2.66%,
CCc1ccc(S(=O)(=O)c2nnn3c2nc(NCc2ccccc2OC)c2cc(Cl)ccc23)cc1,-16.5%,

SMILES,"activity change, negative = growth inhibition",Potency
COc1ccc(OCCNS(=O)(=O)Cc2ccccc2)cc1,-12%,
CC(=O)Oc1c2c(c3c(c1CC=C(C)C)O[C@@]14C(=CC5CC1C(C)(C)OC4(C/C=C(\C)C(=O)O)C5=O)C3=O)OC(C)(CCC=C(C)C)C=C2 (stereo not given in full),,2.91 µM (active)
Cc1cccc(NC(=O)CCn2c(=O)oc3ccccc32)c1,15.7%,
CCOC(=O)c1cnc(COc2ccccc2Cl)[nH]c1=O,-1.8%,
CS(=O)(=O)Nc1cccc(C2=NN(C(=O)c3cccc(F)c3)C(c3cccs3)C2)c1 (stereo not given),,23.1 µM (active)
COc1ccccc1-n1nnnc1SCC(=O)NC(=O)Cc1ccccc1,-8.14%,
Cc1occc1-c1nnc(SCC(=O)NC2CCCCC2)o1,-8.72%,
Cc1ccc(C(=O)NC(=S)NCCN2CCOCC2)cc1,-5.93%,
NC(=O)N/N=C\c1cccs1,-2.34%,
CCOC(=O)c1ccccc1NC(=O)COC(=O)CCC(=O)N1CCOCC1,6.01%,
COc1ccc(SC[C@H](Cc2ccccc2)N2CCN(CCc3ccccc3)CCC2=O)cc1,,23.1 µM (active)
CN1CCN(Cc2nc3cc(NC(=O)COc4ccc([N+](=O)[O-])cc4)ccc3n2C)CC1,-0.469%,
Cc1onc(NC(=O)c2ccc([N+](=O)[O-])o2)c1Br,-19.5%,
CC1=C(c2ccc(C)c(C)c2)S(=O)(=O)NC1=NCc1ccccc1Cl,-16%,
CC(=O)Nc1cccc(-c2ccnc3c2CC(C)(C(=O)NCc2ccco2)O3)c1 (stereo not given),,1.03 µM (active)
COC(=O)c1ccc(CNC(=O)c2ccc3oc(C(C)C)nc3c2)cc1,-27.4%,
COc1ccc(NC(=O)CCCc2nnc3n(CCC(C)C)c(=O)c4sccc4n23)c(OC)c1,-17.2%,
Cc1cccc2cc(CN(Cc3cccs3)C(c3nnnn3C3CCCC3)C(C)C)c(=O)[nH]c12 (stereo not given),-77.9%,
CC(=O)c1c(C)[nH]c(C(=O)OCC(=O)Nc2sc3c(c2C#N)CCCC3)c1C,,16.4 µM (active)
CCN(C(=O)CSc1nnnn1-c1ccc(OC)cc1)C1CCS(=O)(=O)C1 (stereo not given),4.62%,
O=C(NCc1cccnc1)c1nc(-c2cccs2)no1,14.9%,
O=C(Nc1ccc(Cl)cc1)C1Cc2c(-c3ccc4c(c3)OCO4)ccnc2O1 (stereo not given),,23.1 µM (active)
O=C(c1cccs1)N(Cc1cc2ccccc2[nH]c1=O)CC1CCCO1 (stereo not given),12.6%,
O=C(c1csnn1)N1CCC2(CC1)CN(c1ncccn1)C2,0.98%,

# From PubChem BioAssay AID686979 (National Center for Advancing Translational Sciences (NCATS), 2013)
